The text below walks through data of the supplement of paper PMC10681739.

The full ranking holds about 2,700 sequences; the median of “arbitrary fluorescence units” is about 4,100, and the highest 2% start at about 54,000. For the sample, the highest values were picked, then their nearest neighbours and some sequences at random.

The target of the experiment is T1, ETS1 (UniProt P14921).
T1 sequence: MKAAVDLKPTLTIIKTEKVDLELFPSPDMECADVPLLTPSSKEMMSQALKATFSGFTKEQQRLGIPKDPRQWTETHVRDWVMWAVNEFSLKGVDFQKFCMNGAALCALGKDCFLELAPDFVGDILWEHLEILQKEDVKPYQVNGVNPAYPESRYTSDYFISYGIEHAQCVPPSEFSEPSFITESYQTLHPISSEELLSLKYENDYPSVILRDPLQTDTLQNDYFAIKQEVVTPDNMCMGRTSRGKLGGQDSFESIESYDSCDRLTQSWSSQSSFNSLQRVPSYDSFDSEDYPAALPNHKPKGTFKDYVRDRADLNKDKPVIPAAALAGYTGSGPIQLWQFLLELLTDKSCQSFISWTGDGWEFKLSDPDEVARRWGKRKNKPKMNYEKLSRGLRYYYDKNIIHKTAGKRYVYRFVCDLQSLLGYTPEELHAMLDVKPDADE
As to the kind of experiment: ETS1 binding intensity (PBM fluorescence) (arbitrary fluorescence units); higher = stronger binding. The settings on record: ETS1 concentration 10 nM. On the procedure:
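gcPBM on wild-type 36-bp genomic probes with two neighbouring ETS1 sites (4-24 bp apart). Recombinant human ETS1 (10 nM) was detected with anti-ETS1 antibody fluorescence. Values are medians over 3 replicate spots. The probes sit in constant array flanks that are not printed.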
For the sequence TTCTTCACAAGCGGATGTCACTTCCTGCCTGTGACA, the ETS1 binding intensity is 17200.
Regarding TCAGTGGGCGGAAGAGGTGGCCCCGGATGCTGCGGC, the ETS1 binding intensity is 1430.
Turning to CAGACTTCCGGGGTCGAGAACTACAACTTCCGACTT, the ETS1 binding intensity is 61700.
For the sequence CACCACTTCCTGTTTCTGAGTCATCAGGAAGGTAAT, the ETS1 binding intensity was 58900.
The sequence CGCCGGAAGTGGTCGCGGGTCGTTCTGCTTCCTGCC came in with an ETS1 binding intensity of 18000.
CGGCGGAAGGAGCGGGCGGCGTGAGCGCTTCCGCCG yielded an ETS1 binding intensity of 811.
CTCTAGGTCTAACATCCCTCGGAAGTTCGTGCAGCG came in with an ETS1 binding intensity of 175.
The value for TGAGCTATTTGACTTCCGGTTTCCTGCCCCATTTAA was 63200; that for CTCAACTTCCGGAGGCGGCAGACTTTTTCCGTCAAG was 36700; that for GACGGACACCCGTTTCCGCTTCCGGGTCACGCTTCT was 20900.
The sequence GGGCCTAGGAAATGCCGCACTACAACTTCCGTCGGG yielded an ETS1 binding intensity of 992.
With GCGCCACTTCCGGCAGCGAAGTCACTTCCGCGGAGG, the ETS1 binding intensity is 57600.
As for ATTTGAAGAGCCAGGAAGGAGGAAATGCAGAGTGCA, the ETS1 binding intensity worked out at 287.
For GAGAACTTCCGGCTGCAGTACAACCATTTCCGGGCT, the ETS1 binding intensity came to 68300.
For the sequence GGCTCACTTCCGGCCTCAGAGCCGCTTCCGGCGCGC, the ETS1 binding intensity worked out at 71400.
As to GCGCCGGAAGCAGAGACGCGTTTCGGGAGGAAGGTG, the ETS1 binding intensity stood at 3580.
Next, TCATCTCTCCTGCAGGAAGGAAGTCCTGCCTCCCAC: 315; TGGGGTTTCCTGGGGTGTTCTGTCTACATCCTGAGA: 5150.
Next, GCCGGCGAGCGGAAGAGGCTGCAGGAAGGCCGGCCC: 3170; AACCACTTCCGGTGAGTAGCTTCTACTTCCGGAGAC: 135000; AGAAGCACACAAGGAAGTGTTTCCGGGACAGAGGGT: 9030.
Next, CGCCATACCTGGCTTCCGCTTCCGGTGGCTTCTCGT: 28200; GCTCCGCCCCCGGAAGCCTCACTTCCGGGCGCGAGC: 25300.
In turn, ACAGCTTCCGGTTTTGCAAGACAATGCTTCCTTCTC came in with an ETS1 binding intensity of 87800.
The sequence GGGTGCGGAAACGCGGCAGCCGCGGCCGGATGCTGC came in with an ETS1 binding intensity of 2710.
For GCAGGAGACGGAAGATGCATGGGTTTCCTGGCGCGC, the ETS1 binding intensity was found to be 424.
For the sequence AGCATCTGCTGGGGGAAACGGAAGCAGCCCAGATGG, the ETS1 binding intensity came to 774.
As to TTCTTGGCCACATCCGTCTCCCGGAACTGCTCCTTC, the ETS1 binding intensity was 8980.
For ACATAAGACATGAGGATGTCTTCCTGACTTGCGTCC, the ETS1 binding intensity turned out to be 208.
GCCACCGCCCCTTCCGGGTCCGGAACGGCTCCAGCT displayed an ETS1 binding intensity of 7050.
GAGCGGAAGTGGAAAAGACTAACTTCCGGCCTCGGG registered an ETS1 binding intensity of 30600.
The value for CTTCCACATCTTCCTGCAGAGCATCCTGTCTGTGCA was 4230; that for TCCGCGTCCCCACATCCTCCGGATGCCCAGCGGTTG was 1980; that for GCCTCACTTCCTGTGTTCAAGTGACAGGATGTGACA was 70700.
The value for GGCCGCTTCCGAGCGCCGCCAACCGCTTCCGGGTTC was 5250; that for GCGCTTCCGGGACGCAGGAGGCATCTGCATCCGGGG was 29000.
ATGCAGAAAGTGGGAAGTGAGGAAATGAGGGCAGCG: the ETS1 binding intensity is 232.
In turn, GCCGCGGCGGAAGAGGCTCGGGGAGGAAGTTATTTG registered an ETS1 binding intensity of 1880.
The sequence GGACCGGAAGTGCCTCCTGCGGAGGCAGGAAGTCCC gave an ETS1 binding intensity of 58700.
ATCACCAGCCTTCCTGTGGGACCGGAAAGGCAGTAG showed an ETS1 binding intensity of 2720.
Consider CCCCACATCCGGTGCGGCGACGCCACTTCCGCCCAC, for which the ETS1 binding intensity stood at 78100.
Regarding CGTCCTGACTTCCGGGGCGGGACGGAAGAGCGGGCG, the ETS1 binding intensity stood at 25800.
GGCAAAAACCCACATCCTCTTCCGCTGGCTCCACCT displayed an ETS1 binding intensity of 8480.
Take GAGGCGGGACTTCCTACAGCACTTCCGGCCAGAGCC: the ETS1 binding intensity was 26500.
As for TAGTTGTCCCTTCCTTAAGCACTTCCTGTTTGATCT, the ETS1 binding intensity was found to be 11900.
For the sequence GACAGGAAGGCTACAGGCTGCCTGTGGCTTCCGTGT, the ETS1 binding intensity turned out to be 386.
Next, GTTATGATAACGGAACTACAGTTCCTCCAGGATGGA: 195; CCTCAGGATGGCATCAGCCTGTGACCACTTCCTGTG: 2200.
For CCTGGCCGGAAACTGAGCCGTTCACTTCCGCCACCA, the ETS1 binding intensity was found to be 14000.
GCCTTCAATTTCCGTAGGGAACCTTCCTCCCAGTGA displayed an ETS1 binding intensity of 6860.
For the sequence ATTTTCGGTCTTCCGGTCAGCCGGAACCACTCACAC, the ETS1 binding intensity was determined as 29800.
Turning to TAGTCCTGAAACTTCCTCTGCTTCCTCCTCCTGCCC, the ETS1 binding intensity worked out at 2700.
The sequence GGGGCCGGAAGCTTTCGGATAACAACTTCCGCTCGG registered an ETS1 binding intensity of 20100.
With GGGTCTTCCGGCCCTCTCGAAAATCATTTCCGGCAT, the ETS1 binding intensity is 22500.
AGCACTTCCTGTTTGATCTCTATGATCCATCCTGTT came in with an ETS1 binding intensity of 106000.
Take TGTGATGTTTCCTCTTGCTGTGGTTTCCTGTCATGG: the ETS1 binding intensity came out at 4090.
The sequence AGCAGGAAGGACCTCAGTCCTCCAGTGCGGATGCTG had an ETS1 binding intensity of 207.
CCCAGCGAGAGGTTTCCTCTTCCGGCACCTGACCCC displayed an ETS1 binding intensity of 4930.
Regarding ATCTCACCTTCCTGGTGTCTGGGCTTCCGCAGCTTC, the ETS1 binding intensity was 662.
As to CCCGGTAGCCGCCGGAAAACTTCCGCCGAGACCGGA, the ETS1 binding intensity worked out at 4420.
In the case of TGCCCGGCTTCCGGGTGGCTGCGCGGAAGCGCGGTG, the ETS1 binding intensity came out at 20900.
GGAGCACTTCCGCTGGACGCACGCACTTCCGGCCCC registered an ETS1 binding intensity of 50800.
